# Bioassay records deposited in PubChem BioAssay by National Center for Advancing Translational Sciences (NCATS).
# TGFb SMAD3 inh: qHTS for Inhibitors of TGF-b. HepG2 CAGA-GFP TGF-b/SMAD3 reporter, GFP fluorescence, 18 h; TGF-beta stimulated, 500 pg/mL final. Potency, µM (top dose mostly 46.1 µM), inactives show at the highest dose activity, negative = inhibition, usual class: inhibitors. 410,000 compounds, 1.2% hits. AID 588855, 2011; note: potency is the fitted concentration of half-maximal effect; % is set by controls: 0 for no effect and ±100 for the full control effect; nearly all actives have a fitted effect of over 65% in size
#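 Smad-responsive CAGA-GFP expression was quantified in HEPG2 cells exposed to compounds and 500 pg/mL final TGF-beta for 18 h at 37 degrees C; unstimulated wells defined full inhibition.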
# ATXN viability: Viability Counterscreen for Primary qHTS for Inhibitors of ATXN expression; 400,000 compounds, 0.49% hits; AID 651635, 2014; Potency, µM (titrated, usually from 56.7 µM), hits mostly cytotoxic; S2 cells (HEK-293 line with an ATXN2-luciferase reporter) viability, CellTiter-Fluor protease fluorescence, 24 h; note: potency is the fitted concentration of half-maximal effect; nearly all actives have a fitted effect of over 40% in size
# ATXN2 expr inh: Primary qHTS for Inhibitors of ATXN expression | HEK-293 ATXN2-luciferase reporter, luminescence, 24 h | AID 1745845, 2022 | Potency, µM (titrated, usually from 57 µM), inactives show at the highest dose activity change, negative = inhibition, most hits filed as inhibitors | 360,000 compounds, 0.72% hits; note: potency is the fitted concentration of half-maximal effect; % is set by controls: 0 for no effect and ±100 for the full control effect; nearly all actives have a fitted effect of over 55% in size
#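 ATXN2-luciferase reporter cells (luciferase flanked by upstream and downstream ATXN2 gene portions) were treated 24 h at 37 °C with compounds at up to 57 uM. SteadyGlo luminescence gave expression; GF-AFC fluorescence gave viability.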
# IL1B secr inh: qHTS for Inhibitors of Inflammasome Signaling: IL-1-beta AlphaLISA Primary Screen; THP-1 LPS/ATP IL-1B secretion, AlphaLISA, 16 h; hits give low values; activity change, % at 57.5 µM; 360,000 compounds, 4.7% hits; AID 743279, 2014; in the data active = activity change below about -50%; inconclusive = mostly about -30% to -49%; note: % is set by controls: 0 for no effect and ±100 for the full control effect
#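 THP-1 cells pretreated 1 hr with compounds (up to 57.5 uM final), then stimulated with LPS (250 ng/mL final) plus ATP (1.25 mM final); secreted IL-1B measured by AlphaLISA after 16 hr, decreased signal indicating inhibition.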
# HepG2 viability: qHTS for Inhibitors of TGF-b: Cytotox Counterscreen | 410,000 compounds, 0.76% hits | Potency, µM (titrated, usually from 46.1 µM), without a hit: at the top dose activity change, negative = cytotoxicity, most hits filed as cytotoxic | AID 588856, 2011 | HepG2 CAGA-GFP viability, ATP luminescence, 18 h; note: potency is the fitted concentration of half-maximal effect
#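 CellTiter-Glo luminescence gave cytotoxicity after 18 hours at 37 degrees C. The cells were HepG2 CAGA-GFP in 1% FBS DMEM, stimulated with 500 pg/mL TGF-beta after compound addition. %Activity was normalised to no-cell wells (complete cell-killing) and DMSO (no toxicity), and curves were fitted and classified.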
# * hit, by the source's call; i = inactive; ? = inconclusive; / = no result given. Shown are actives, neighbours in structure and some others; about 5.7% of the full set was active somewhere. Unless noted, calls come from the whole dose curve; as a rule, active = well fitted curve in the direction sought with a large enough effect; inconclusive = small, poorly fitted or top-dose-only effect, or another doubt; inactive = no such curve, though single readings can be large; an effect the other way counts as inactive or inconclusive.
SMILES,TGFb SMAD3 inh,ATXN viability,ATXN2 expr inh,IL1B secr inh,HepG2 viability
CC(Nc1cc(N2CCN(S(=O)(=O)N(C)C)CC2)ccc1[N+](=O)[O-])c1ccccc1 (stereo not drawn),18%,i,3%,16,1%
C=CCn1c(NC(=O)c2ccccc2Cl)c(C#N)c2nc3ccccc3nc21,-23%,/,-18%,-60*,-49%
CCC(C)[C@H]1CNC(=S)N1CCc1cc(C(F)(F)F)cc(C(F)(F)F)c1 (stereo partly drawn),?,/,?,-55*,-37%
OCC1CCCN(Cc2cn(Cc3ccccc3)nc2-c2cc3ccccc3o2)C1 (stereo not drawn),0%,?,?,-62*,-25%
CCC(=O)N1CCc2cc(S(=O)(=O)CCC(=O)Nc3nc(C)cs3)ccc21,-4%,i,27%,-58*,-13%
Cc1ccccc1N=Nc1ccc(O)c2ncccc12,-14%,i,?,2,-3%
COc1ccc(CNCc2cn(-c3cccc(F)c3)nc2-c2ccc(C)o2)cc1,13µM*,?,/,-87*,-102%
O=C(C[n+]1ccccc1Cl)c1cccc([N+](=O)[O-])c1,-29%,/,/,/,-46%
CCC[C@@H](CN1CCC[C@H]1CN1C(N)=NC[C@@H]1Cc1ccccc1)N1C[C@@H]([C@H](C)CC)N(CCCC2CCCC2)C1=N,?,?,?,-96*,-63%
Cc1oc(-c2ccccc2F)nc1CS(=O)(=O)CC(=O)NCCCc1ccccc1,3%,?,-14%,-7,4%
O=C(Cn1nnc2ccccc21)Nc1ccccc1[N+](=O)[O-],-3%,i,/,-79*,-4%
OC(CCc1ccncc1)c1ccccc1 (stereo not drawn),?,i,10%,18,10%
COc1cc(C(=O)NCc2cccs2)ccc1OCc1c(C)noc1C,21%,i,23%,-1,-13%
CN(C)c1ccc(C(=O)Nc2c(C(=O)NC(C)(C)C)oc3ccccc23)cc1,5%,?,-2%,/,-1%
CC(C)(C)c1ccc(-n2ncc3c2CCCC3NC(=O)c2cnccn2)cc1 (stereo not drawn),-5%,i,-15%,-82*,-51%
COc1ccc(C(=O)NCc2nnc(SC)n2-c2ccccc2C)c(OC)c1OC,/,i,/,/,/
CC1CCN(S(=O)(=O)c2ccc3c(c2)oc(=O)n3CC(=O)O)CC1,-3%,/,/,/,12%
O=C(O)CSc1ncnc2sc(-c3ccccc3)cc12,0%,i,17%,-4,-15%
O=C(OCc1ccccc1)N1CCN(/[N+]([O-])=N/Oc2ccc([N+](=O)[O-])cc2[N+](=O)[O-])CC1,?,/,/,/,-108%
Cn1nccc1C(=O)NCC1CCC2(CCN(Cc3ccc(-c4ccc(Cl)cc4)o3)CC2)O1 (stereo not drawn),/,i,/,/,/
COc1ccc(C2=NN(C(=O)c3ccco3)C(c3cccs3)C2)cc1OC (stereo not drawn),-3%,?,/,-7,3%
COC(=O)c1ccc(C2C=C(c3ccc(Cl)cc3)Nc3nc4ccccc4n32)cc1 (stereo not drawn),?,?,?,/,-29%
Cc1ccccc1CSc1cn(CCNC(=O)c2cccs2)c2ccccc12,?,?,?,/,-40%
CCN1C(=O)c2ccc(C(=O)NCc3ccco3)cc2C1=O,-3%,0.16µM*,-17%,11,5%
Cc1ccc(Nc2ncnc3onc(C)c23)cc1Cl,-21%,i,-4%,/,-6%
SMILES,TGFb SMAD3 inh,ATXN viability,ATXN2 expr inh,IL1B secr inh,HepG2 viability
COc1ccc(/C=C2/Sc3ccc(C(=O)NCCN4CCCCCC4)cc3NC2=O)cc1,25µM*,28µM*,/,-90*,13µM*
O=C(c1ccc(S(=O)(=O)c2cccc(Cl)c2)c([N+](=O)[O-])c1)N1CCN(c2ccccn2)CC1,11µM*,i,/,-246*,-97%
COc1ccc(NC(=O)N2CCc3c(sc4c3CCCC4)C2c2ccc(F)cc2)cc1 (stereo not drawn),?,i,-17%,/,-17%
O=C(NCc1cccnc1)c1cc2nc(-c3cccs3)cc(C(F)(F)Cl)n2n1,11%,i,-7%,-67*,0%
CN(C)CC=CC(=O)Nc1cc2c(Nc3ccc(F)c(Cl)c3)ncnc2cc1O[C@H]1CCOC1,/,/,27µM*,/,/
COC(=O)COc1cccc(NC(=O)c2cc(OC)cc(OC)c2)c1,-13%,i,-15%,-100*,-37%
NCC1CC2c3ccccc3C1c1ccccc12 (stereo not drawn),1%,i,-23%,-78*,-21%
Cc1c(CCOC(=O)CC23CC4CC(CC(C)(C4)C2)C3)sc[n+]1CC(=O)c1ccccc1,?,?,?,-81*,-102%
CCOc1cc(C2Sc3ccccc3NC3=C2C(=O)c2ccccc23)ccc1O (stereo not drawn),-33%,32µM*,?,/,-35%
CCN(C(=O)c1cnc(N2CCOCC2)c2ccccc12)c1cc(C)ccc1C,?,/,/,/,-23%
CC(=O)c1cc2c(s1)-c1cc(F)ccc1OC2,7.1µM*,/,?,-8,-44%
Cc1cc(N2CCN(C(=O)c3ccco3)CC2)n2nc(-c3cccc(Cl)c3)cc2n1,?,/,20µM*,-66*,-22%
O=C(NC(CSCc1ccccc1)C(=O)N/N=C/c1ccc(O)cc1O)c1ccc([N+](=O)[O-])cc1 (stereo not drawn),?,i,3.2µM*,113,-61%
Cc1ccccc1Cn1c(=O)n(CC2CCC(C(=O)N3CCC(C)CC3)CC2)c(=O)c2sccc21 (stereo not drawn),?,?,?,/,-5%
CCCS(=O)(=O)N1CCC(C(=O)NCCOC)CC1,15%,i,-8%,/,-16%
COC(=O)c1cn(CCC#N)nc1-c1ccc2ccccc2c1,-3%,i,-24%,-51*,1%
CCCCNC(=O)C[C@@H]1C[C@@]2(C(=O)OC)CCCCC=C2N(CCc2ccc(OC)c(OC)c2)C1=O,/,/,/,-13,/
Cc1cccc(C(=O)N2CCCC(Nc3ccc(C)c(C)c3)C2)n1 (stereo not drawn),0%,i,-3%,0,6%
CCc1ccc(-c2nn(CC(=O)NCc3ccccc3)c3c2cnc2ccc(C)cc23)cc1,4%,i,8%,/,5%
